Data on 1 compound can be found in ChEMBL document CHEMBL1961873, “Compounds: GSK PKIS; Assays: Nanosyn kinase panel” (2012).

Experiment [1] has as its target Protein kinase C gamma type (Homo sapiens) (UniProt P05129). Conditions: at 1 µM.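 Further: each value is an averaged percent inhibition of the enzyme.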
Experiment [2] addresses T1, Protein kinase C iota type (Homo sapiens) (UniProt P41743).
T1 sequence (whole entry): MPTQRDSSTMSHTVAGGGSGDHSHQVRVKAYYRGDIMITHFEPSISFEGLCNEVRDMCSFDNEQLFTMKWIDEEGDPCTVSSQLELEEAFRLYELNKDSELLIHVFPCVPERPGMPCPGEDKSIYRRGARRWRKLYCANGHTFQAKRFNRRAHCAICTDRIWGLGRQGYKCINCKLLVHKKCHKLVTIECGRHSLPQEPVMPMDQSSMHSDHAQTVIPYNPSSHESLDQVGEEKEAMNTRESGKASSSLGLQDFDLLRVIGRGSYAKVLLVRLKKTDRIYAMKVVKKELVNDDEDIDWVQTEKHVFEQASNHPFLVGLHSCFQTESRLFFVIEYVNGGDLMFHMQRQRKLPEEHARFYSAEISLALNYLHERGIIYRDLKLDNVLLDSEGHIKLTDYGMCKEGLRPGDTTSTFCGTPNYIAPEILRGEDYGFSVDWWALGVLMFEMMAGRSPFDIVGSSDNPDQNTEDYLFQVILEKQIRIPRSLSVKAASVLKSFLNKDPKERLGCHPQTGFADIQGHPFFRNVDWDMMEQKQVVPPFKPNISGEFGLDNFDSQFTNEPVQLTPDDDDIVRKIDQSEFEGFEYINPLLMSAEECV
As to conditions: at 0.1 µM.

In experiment [3] the target is T1, Protein kinase C iota type (Homo sapiens). Conditions: at 1 µM.
For experiment [4], the target named is Protein kinase C theta type (Homo sapiens) (UniProt Q04759). Conditions: at 0.1 µM.
For experiment [5] the target is unchanged. As to conditions: at 1 µM.
The target of experiment [6] is Protein kinase C beta type (Homo sapiens) (UniProt P05771). As to conditions: at 0.1 µM.
The target is the same in experiment [7]. Conditions: at 1 µM.
The target in experiment [8] is T2, Serine/threonine-protein kinase D1 (Homo sapiens) (UniProt Q15139).
T2 sequence (whole entry): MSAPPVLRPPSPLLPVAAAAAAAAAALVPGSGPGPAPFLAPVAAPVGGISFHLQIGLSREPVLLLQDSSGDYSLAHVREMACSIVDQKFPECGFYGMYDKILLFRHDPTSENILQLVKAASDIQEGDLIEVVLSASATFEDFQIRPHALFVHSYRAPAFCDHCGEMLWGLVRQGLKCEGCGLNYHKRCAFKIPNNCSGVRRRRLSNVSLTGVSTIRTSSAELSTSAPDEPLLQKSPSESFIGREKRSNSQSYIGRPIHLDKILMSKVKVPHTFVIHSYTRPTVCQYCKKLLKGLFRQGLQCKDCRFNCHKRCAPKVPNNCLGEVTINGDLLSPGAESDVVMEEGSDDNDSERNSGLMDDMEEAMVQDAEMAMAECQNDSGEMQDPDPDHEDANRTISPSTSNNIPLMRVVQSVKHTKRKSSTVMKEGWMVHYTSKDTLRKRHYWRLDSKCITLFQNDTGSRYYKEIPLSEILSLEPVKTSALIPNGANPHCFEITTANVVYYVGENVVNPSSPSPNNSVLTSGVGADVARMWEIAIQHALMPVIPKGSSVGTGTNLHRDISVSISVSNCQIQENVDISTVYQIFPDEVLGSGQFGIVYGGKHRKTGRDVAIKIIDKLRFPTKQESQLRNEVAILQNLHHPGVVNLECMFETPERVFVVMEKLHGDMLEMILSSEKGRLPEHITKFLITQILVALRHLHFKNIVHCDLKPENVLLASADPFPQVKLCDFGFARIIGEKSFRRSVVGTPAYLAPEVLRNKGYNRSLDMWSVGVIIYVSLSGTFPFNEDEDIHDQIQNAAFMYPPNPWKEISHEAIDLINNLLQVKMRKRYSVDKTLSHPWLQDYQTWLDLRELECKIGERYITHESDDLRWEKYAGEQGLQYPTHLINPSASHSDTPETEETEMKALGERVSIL
As to conditions: at 0.1 µM.

Experiment [9] concerns the target T2, Serine/threonine-protein kinase D1 (Homo sapiens). As to conditions: at 1 µM.
Experiment [10] addresses T3, Serine/threonine-protein kinase D2 (Homo sapiens) (UniProt Q9BZL6).
T3 sequence (whole entry): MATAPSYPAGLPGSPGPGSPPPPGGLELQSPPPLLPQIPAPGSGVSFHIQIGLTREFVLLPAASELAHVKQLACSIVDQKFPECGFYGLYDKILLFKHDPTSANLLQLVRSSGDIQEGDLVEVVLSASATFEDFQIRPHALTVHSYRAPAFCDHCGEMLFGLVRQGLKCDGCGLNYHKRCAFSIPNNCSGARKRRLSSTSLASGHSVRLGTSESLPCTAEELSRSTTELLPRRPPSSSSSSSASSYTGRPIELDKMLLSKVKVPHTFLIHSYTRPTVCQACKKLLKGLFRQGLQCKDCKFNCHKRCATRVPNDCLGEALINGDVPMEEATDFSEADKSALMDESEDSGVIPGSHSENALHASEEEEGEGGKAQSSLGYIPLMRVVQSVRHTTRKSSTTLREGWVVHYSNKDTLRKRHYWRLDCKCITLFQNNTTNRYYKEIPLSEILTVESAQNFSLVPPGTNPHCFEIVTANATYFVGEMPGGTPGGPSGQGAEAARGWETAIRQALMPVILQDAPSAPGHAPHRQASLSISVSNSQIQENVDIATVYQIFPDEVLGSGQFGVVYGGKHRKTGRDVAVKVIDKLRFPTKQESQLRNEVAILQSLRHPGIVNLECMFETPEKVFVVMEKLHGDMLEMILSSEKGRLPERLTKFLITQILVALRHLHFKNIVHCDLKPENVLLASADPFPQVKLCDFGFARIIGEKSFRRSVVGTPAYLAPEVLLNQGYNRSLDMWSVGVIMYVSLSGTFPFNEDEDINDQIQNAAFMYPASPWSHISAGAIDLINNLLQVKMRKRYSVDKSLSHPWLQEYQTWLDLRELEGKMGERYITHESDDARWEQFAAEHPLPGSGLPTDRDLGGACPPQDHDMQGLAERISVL
Conditions: at 0.1 µM.

For experiment [11], the target named is T3, Serine/threonine-protein kinase D2 (Homo sapiens). As to conditions: at 1 µM.
In experiment [12] the target is T4, Serine/threonine-protein kinase D3 (Homo sapiens) (UniProt O94806).
T4 sequence (whole entry): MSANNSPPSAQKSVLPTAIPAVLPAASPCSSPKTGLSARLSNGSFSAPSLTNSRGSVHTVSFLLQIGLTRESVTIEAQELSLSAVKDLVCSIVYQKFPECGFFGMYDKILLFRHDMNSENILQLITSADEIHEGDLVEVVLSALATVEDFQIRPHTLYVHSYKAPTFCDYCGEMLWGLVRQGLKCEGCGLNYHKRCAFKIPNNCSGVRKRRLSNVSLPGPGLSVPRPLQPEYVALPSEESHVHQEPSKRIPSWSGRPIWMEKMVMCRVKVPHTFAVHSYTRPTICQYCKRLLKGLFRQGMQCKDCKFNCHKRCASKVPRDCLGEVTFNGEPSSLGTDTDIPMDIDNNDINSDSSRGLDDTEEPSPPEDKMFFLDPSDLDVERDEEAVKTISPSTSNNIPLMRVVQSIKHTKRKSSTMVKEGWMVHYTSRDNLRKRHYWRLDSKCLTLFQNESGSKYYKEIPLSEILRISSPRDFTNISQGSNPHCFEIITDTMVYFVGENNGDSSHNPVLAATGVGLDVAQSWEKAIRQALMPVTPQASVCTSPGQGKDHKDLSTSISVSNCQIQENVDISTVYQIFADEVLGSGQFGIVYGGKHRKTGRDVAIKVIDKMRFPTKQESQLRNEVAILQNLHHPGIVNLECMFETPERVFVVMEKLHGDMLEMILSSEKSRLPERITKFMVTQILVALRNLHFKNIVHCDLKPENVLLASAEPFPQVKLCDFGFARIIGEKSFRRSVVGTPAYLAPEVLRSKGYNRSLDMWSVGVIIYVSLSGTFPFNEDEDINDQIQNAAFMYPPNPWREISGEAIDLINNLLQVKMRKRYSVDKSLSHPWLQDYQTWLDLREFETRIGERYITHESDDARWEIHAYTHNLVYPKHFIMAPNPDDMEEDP
As to conditions: at 0.1 µM.

In experiment [13] the target is T4, Serine/threonine-protein kinase D3 (Homo sapiens). As to conditions: at 1 µM.
The target in experiment [14] is T5, cGMP-dependent protein kinase 1 (Homo sapiens) (UniProt Q13976).
T5 sequence (whole entry): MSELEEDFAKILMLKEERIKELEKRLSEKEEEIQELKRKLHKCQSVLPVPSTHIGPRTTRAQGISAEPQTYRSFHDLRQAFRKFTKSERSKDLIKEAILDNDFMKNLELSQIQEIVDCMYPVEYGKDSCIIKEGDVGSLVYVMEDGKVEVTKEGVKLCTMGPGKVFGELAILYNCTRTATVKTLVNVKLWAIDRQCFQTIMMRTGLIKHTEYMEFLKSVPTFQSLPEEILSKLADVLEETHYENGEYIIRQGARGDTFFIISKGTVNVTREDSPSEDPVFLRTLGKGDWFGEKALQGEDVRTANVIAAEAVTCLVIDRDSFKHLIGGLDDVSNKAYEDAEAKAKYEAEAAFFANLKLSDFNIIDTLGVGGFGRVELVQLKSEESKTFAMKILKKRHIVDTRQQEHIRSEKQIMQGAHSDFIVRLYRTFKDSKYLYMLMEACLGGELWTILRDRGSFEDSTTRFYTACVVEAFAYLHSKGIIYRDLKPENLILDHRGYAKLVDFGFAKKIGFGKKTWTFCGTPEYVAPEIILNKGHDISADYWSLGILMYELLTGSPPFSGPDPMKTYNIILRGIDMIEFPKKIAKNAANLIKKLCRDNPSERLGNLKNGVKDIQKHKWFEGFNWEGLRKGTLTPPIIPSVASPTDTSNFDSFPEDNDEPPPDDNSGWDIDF
As to conditions: at 0.1 µM.

Experiment [15] addresses T5, cGMP-dependent protein kinase 1 (Homo sapiens). Conditions: at 1 µM.
For experiment [16], the target named is T6, cGMP-dependent protein kinase 2 (Homo sapiens) (UniProt Q13237).
T6 sequence (whole entry): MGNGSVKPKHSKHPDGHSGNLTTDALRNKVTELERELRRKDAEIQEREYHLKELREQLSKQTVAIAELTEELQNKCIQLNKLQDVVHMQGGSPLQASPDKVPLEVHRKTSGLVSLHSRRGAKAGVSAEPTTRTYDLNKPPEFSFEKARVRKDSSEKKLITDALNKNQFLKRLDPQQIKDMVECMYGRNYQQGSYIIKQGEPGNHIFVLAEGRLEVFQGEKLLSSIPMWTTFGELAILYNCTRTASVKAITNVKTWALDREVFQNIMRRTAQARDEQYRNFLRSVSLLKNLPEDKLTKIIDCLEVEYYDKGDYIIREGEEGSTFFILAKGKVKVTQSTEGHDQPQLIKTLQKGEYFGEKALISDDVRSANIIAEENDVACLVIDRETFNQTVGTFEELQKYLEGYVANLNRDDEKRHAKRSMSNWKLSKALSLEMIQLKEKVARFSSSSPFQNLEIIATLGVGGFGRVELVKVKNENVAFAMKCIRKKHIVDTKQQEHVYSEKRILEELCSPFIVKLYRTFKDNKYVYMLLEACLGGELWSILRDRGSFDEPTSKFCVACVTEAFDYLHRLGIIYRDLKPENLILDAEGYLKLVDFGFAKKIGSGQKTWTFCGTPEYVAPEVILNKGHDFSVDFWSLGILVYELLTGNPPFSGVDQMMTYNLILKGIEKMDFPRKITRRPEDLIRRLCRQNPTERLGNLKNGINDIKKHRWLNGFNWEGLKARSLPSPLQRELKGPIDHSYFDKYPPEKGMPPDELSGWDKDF
Conditions: at 0.1 µM.

Experiment [17] concerns the target T6, cGMP-dependent protein kinase 2 (Homo sapiens). Conditions: at 1 µM.
Experiment [18] addresses T7, cAMP-dependent protein kinase catalytic subunit PRKX (Homo sapiens) (UniProt P51817).
T7 sequence (whole entry): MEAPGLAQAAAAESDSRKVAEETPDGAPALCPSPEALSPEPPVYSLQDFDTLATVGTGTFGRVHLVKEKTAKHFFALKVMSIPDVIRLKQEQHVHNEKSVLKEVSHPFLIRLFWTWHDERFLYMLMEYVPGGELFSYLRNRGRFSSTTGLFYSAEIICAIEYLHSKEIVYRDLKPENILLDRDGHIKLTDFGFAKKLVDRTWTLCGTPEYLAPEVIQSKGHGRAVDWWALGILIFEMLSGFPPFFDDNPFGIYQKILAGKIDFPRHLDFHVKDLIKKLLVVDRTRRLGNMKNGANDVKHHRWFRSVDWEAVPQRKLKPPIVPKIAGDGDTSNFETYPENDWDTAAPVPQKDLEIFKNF
As to conditions: at 0.1 µM.

Experiment [19] deals with T7, cAMP-dependent protein kinase catalytic subunit PRKX (Homo sapiens). As to conditions: at 1 µM.
Experiment [20] has as its target Rho-associated protein kinase 1 (Homo sapiens) (UniProt Q13464). As to conditions: at 0.1 µM.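 Further: values are mean percent inhibition of ROCK1.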

Sequence of Protein kinase C theta type (Homo sapiens) (Q04759 whole entry, looked up): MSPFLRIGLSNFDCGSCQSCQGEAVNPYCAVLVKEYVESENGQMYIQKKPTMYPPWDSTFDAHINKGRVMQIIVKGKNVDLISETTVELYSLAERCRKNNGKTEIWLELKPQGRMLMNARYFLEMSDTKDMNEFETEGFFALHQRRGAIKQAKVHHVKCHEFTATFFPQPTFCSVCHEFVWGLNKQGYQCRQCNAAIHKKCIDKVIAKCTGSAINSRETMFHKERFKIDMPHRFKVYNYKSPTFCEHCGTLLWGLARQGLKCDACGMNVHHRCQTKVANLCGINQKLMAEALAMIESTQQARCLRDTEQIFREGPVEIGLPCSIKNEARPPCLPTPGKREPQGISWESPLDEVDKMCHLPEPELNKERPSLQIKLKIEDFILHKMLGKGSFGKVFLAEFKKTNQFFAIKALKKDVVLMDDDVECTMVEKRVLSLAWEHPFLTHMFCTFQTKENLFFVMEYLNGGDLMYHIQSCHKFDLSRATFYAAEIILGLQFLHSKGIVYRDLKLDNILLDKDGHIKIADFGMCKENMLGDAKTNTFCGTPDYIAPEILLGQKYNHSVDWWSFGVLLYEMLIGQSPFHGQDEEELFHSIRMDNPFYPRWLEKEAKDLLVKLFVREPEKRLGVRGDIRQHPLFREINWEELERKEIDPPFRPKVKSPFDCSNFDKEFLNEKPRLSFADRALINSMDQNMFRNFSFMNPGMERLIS
Sequence of Protein kinase C beta type (Homo sapiens) (P05771 2-671 limits assumed): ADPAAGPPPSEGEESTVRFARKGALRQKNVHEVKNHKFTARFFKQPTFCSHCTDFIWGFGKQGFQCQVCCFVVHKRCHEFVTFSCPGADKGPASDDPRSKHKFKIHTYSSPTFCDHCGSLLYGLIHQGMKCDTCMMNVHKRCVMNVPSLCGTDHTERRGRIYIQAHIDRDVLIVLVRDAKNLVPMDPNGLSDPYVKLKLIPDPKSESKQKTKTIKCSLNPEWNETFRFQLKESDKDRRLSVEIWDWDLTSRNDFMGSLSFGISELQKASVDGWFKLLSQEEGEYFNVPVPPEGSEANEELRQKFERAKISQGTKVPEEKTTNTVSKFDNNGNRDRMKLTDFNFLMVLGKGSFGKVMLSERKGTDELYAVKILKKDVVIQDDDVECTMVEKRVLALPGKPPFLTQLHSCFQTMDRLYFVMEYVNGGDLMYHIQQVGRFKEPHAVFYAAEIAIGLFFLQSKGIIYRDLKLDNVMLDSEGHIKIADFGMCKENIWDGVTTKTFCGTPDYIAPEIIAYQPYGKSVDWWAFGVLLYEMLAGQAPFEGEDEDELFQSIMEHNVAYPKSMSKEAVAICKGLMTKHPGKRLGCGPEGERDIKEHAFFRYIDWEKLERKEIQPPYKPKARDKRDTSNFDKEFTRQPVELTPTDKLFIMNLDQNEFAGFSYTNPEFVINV
Sequence of Rho-associated protein kinase 1 (Homo sapiens) (Q13464 2-1354 limits assumed): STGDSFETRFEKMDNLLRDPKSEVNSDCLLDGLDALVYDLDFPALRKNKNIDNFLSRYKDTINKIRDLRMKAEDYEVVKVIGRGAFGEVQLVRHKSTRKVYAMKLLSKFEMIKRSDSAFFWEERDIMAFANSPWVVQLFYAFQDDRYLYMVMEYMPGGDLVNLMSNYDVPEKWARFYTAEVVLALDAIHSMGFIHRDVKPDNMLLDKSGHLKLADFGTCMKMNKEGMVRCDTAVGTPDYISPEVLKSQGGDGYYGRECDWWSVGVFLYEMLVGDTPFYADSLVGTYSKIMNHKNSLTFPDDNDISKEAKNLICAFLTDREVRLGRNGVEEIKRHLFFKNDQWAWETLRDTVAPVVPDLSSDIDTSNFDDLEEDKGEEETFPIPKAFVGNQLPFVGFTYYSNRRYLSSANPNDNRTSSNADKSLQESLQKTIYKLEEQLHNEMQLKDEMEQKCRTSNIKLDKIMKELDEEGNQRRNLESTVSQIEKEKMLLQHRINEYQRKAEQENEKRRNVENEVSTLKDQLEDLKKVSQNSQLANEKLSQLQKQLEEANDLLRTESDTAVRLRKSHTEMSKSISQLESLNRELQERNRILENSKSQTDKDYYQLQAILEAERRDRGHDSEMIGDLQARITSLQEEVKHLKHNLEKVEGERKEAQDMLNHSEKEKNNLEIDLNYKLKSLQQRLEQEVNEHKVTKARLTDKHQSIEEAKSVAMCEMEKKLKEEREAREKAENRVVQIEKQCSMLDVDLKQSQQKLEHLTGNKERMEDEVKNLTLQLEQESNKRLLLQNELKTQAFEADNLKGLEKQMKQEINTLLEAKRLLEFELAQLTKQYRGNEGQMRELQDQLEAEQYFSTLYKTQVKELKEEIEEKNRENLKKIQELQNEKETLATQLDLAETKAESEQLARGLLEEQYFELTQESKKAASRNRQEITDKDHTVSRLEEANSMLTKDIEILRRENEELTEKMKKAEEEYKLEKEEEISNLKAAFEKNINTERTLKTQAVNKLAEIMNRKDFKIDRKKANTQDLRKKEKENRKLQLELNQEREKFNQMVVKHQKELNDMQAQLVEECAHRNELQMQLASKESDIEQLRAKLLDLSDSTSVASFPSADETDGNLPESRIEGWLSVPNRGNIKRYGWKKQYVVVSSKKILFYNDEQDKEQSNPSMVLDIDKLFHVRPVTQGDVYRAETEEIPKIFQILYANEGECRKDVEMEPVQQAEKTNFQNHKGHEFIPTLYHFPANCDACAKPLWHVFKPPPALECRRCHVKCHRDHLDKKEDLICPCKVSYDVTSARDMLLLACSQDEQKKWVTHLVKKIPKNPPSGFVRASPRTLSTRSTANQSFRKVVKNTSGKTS

As to `O=C1NC(=O)C(c2cccc(Cl)c2)=C1Nc1ccc(Cl)c(C(=O)O)c1`, the inhibition (in general, the change of the read-out against control, counted positive when it falls) worked out at 4.28% in [1]; 0.11% in [2]; 0.87% in experiment [3]; 1.72% in experiment [4]; 3.51% in [5]; 1% in [6]. Also, the inhibition in experiment [7] came to 1.2%; in experiment [8], 2.5%; in [9], 3.42%; in [10], 3.1%; in experiment [11], 3.62%; in [12], 2.22%. Also, the inhibition is 2.81% in [13]; 1.11% in experiment [14]; 2% in experiment [15]; -0.19% in experiment [16]; 1.58% in experiment [17]; 2.51% in experiment [18]. For the same compound, the inhibition is 2.74% in [19] and -0.01% in [20].
